Compound activity: PubChem BioAssay, National Center for Advancing Translational Sciences (NCATS)
This excerpt belongs to a sample that is enriched for hits.
Shiga inhibitor = blocks Shiga toxin action in Vero cells | inhibition, % at 38.7 µM | actives 9.2% (n = 290,000) | Vero cells, Shiga toxin protein synthesis inhibition reporter | AID 2315; in the data active means inhibition mostly above about 28%, no sharp cut-off; inactive means mostly below about 43%; further: 0% is about no effect
CHX counter = affects cycloheximide protein synthesis inhibition readout, counter-screen. cell reporter, cycloheximide protein synthesis inhibition counterscreen. max response, %. actives 12% (n = 300,000). AID 2314; in the data active means max response mostly above about 13%, no sharp cut-off; inactive means mostly below about 14%; further: read at 38.3 µM for the half of the compounds with a filed dose; 0% is about no effect
AmpC inh detg = AmpC beta-lactamase inhibition with detergent present; P00811; AmpC hydrolysis of nitrocefin, absorbance 480 nm, 0.01% Triton; Potency, µM (titrated, usually from 114 µM), for inactives: top-dose activity change, negative = inhibition, most hits filed as inhibitors; actives 0.041% (n = 370,000); AID 485294;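 further: potency means the concentration at half of the fitted maximal effect; 0% = no-compound wells and -100% = no-enzyme wells; nearly all actives have a fitted effect of over 25% in size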
Target sequence (P00811 whole entry, looked up): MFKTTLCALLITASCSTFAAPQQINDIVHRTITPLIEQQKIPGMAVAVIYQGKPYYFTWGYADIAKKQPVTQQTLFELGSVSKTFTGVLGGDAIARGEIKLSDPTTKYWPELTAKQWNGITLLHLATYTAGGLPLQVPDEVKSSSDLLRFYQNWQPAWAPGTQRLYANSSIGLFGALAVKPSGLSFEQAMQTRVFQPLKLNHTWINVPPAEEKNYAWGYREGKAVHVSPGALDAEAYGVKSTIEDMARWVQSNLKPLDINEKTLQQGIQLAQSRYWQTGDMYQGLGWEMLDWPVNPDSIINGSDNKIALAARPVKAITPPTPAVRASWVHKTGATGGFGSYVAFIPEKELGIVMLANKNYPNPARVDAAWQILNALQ
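20 mM phosphate pH 7.0 + 0.01% (detergent screen) or 0.0001% Triton X-100; 5.3 nM AmpC reagent; cpd preinc 15 min RT; nitrocefin (800 uM stock) to start; A480 q20 s × 4 min; Activity was normalised to no-enzyme and no-compound control wells.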
AmpC no deterg = AmpC beta-lactamase inhibition without detergent; Potency, µM (titrated, usually from 57.1 µM), inactives show at the top dose activity change, negative = inhibition, usual class: inhibitors; P00811; actives 0.52% (n = 330,000); AmpC nitrocefin hydrolysis, absorbance 480 nm, 0.0001% Triton; AID 485341;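 further: potency means the concentration at half of the fitted maximal effect; plate controls were no compound for no effect and no enzyme for full effect; nearly all actives have a fitted effect of over 20% in size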
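AmpC (5.3 nM in the dispensed reagent) in 20 mM phosphate pH 7.0 with 0.01% (detergent screen) or 0.0001% Triton X-100 was preincubated with compounds for 15 min at room temperature. Nitrocefin was then added from an 800 uM solution, and hydrolysis was followed at 480 nm.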
AMA1 RON2 block = AMA1-RON2 (P. falciparum) interaction inhibition; Potency, µM (titrated, usually from 58.2 µM), without a hit: top-dose activity change, negative = inhibition, most hits filed as inhibitors; AlphaScreen AMA1-biotinylated RON2 peptide binding; actives 0.2% (n = 360,000); AID 720542;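 further: potency means the concentration at half of the fitted maximal effect; 0% = vehicle wells and -100% = peptide control; nearly all actives have a fitted effect of over 45% in size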
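AMA1 (3D7) with his tag at 25 nM final met compounds first, then biotinylated RON2 peptide at 25 nM; detection used donor plus acceptor beads, 10 µg/mL apiece, read by AlphaScreen after 30 min at room temperature.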
SARS PLP yeast = SARS-CoV PLP inhibition in yeast; Potency, µM (highest dose often 32.9 µM), for inactives: at the highest dose activity, positive = growth rescue, most hits filed as activators; S. cerevisiae expressing SARS-CoV PLpro, growth rescue; actives 0.19% (n = 330,000); AID 485353; calls by dose curve; further: potency means the concentration at half of the fitted maximal effect; 0% is about no effect; nearly all actives have a fitted effect of over 55% in size
Active calls of the source: *; ? = inconclusive; nt = no result shown; [ ] = remark or other dose. Unless noted, the call rests on the fitted dose curve; in most records, active means well fitted curve in the direction sought with a large enough effect; inconclusive means small, poorly fitted or top-dose-only effect, or another doubt; inactive means no such curve, though single readings can be large; an effect the other way counts as inactive or inconclusive.

SMILES | Shiga inhibitor | CHX counter | AmpC inh detg | AmpC no deterg | AMA1 RON2 block | SARS PLP yeast
COc1ccc(C(=O)NCCCc2ccccc2)cc1 | nt | nt | nt | nt | 15.0% | nt
COc1cc(-c2noc(C)c2-c2ccc3[nH]ccc3c2)cc(OC)c1OC | -4.3 | -2.1 | -4.8% | -5.7% | -8.7% | -19.8%
COc1cccc(C(=O)N/N=C/c2cn[nH]c2-c2ccc(OC)cc2OC)c1 | 13.4 | 17.1* | -7.2% | -27.5% | 14.7% | 1.1%
CCCNC(=O)COc1ccccc1[N+](=O)[O-] | 38.6 | 20.8 | -0.1% | -7.0% | -2.4% | 11.6%
Cc1c(CC(=O)O)c(=O)oc2cc3c(cc12)CCC(C)(C)O3 | -4.8 | -1.8 | 4.9% | -16.1% | 1.8% | 0.1%
CC(NC(=O)CCc1c[nH]c2ccccc12)c1ccccc1 (centres undefined) | 6.5 | -2.0 | -8.0% | -17.9% | -7.4% | -10.8%
O=[N+]([O-])c1cc(S(=O)(=O)NCCN2CCOCC2)ccc1Sc1nnnn1-c1ccccc1 | 9.9 | 15.6* | ? | 127.3% | 1.2%[11.6 µM] | 16.7%
Cc1cccc2nc(-c3ccc(N(C)C)cc3)c(Nc3ccc4c(c3)OCO4)n12 | nt | nt | 4.5% | nt | nt | nt
COc1ccc(Nc2oc(-c3ccc(OC)cc3)nc2C#N)cc1 | 105.3* | 50.2* | -0.7% | -25.6% | -12.5% | -1.0%
CCCn1nnc(NC(=O)c2cccc(OCC)c2)n1 | 129.9* | 44.7* | -1.6% | -9.5% | 0.6% | -1.5%
COc1ccc(OCC(=O)Nc2ccc(Cl)cc2)cc1 | 61.3* | 18.7* | 1.9% | -0.7% | -6.9% | -2.4%
CCc1ccc(NC(=O)C/C(C)=N/NC(=O)COc2ccc(C)cc2Br)cc1 | 26.1 | 11.4 | -5.6% | 44.0% | 90.8% | -1.6%
Cn1c(SCC(=O)Nc2ccc3cn[nH]c3c2)nnc1-c1cnccn1 | -13.2 | -2.7 | ? | 83.0% | 30.3% | 1.7%
Clc1ccc(Nc2nc3cccnc3s2)cc1 | 89.8* | 30.2* | 1.9% | -23.6% | 25.0% | -1.0%
CCOc1cccc(/C(O)=C2/C(=O)C(=O)N(CCOC)C2c2ccco2)c1 (centres undefined) | 45.4* | 20.3* | 1.3% | -16.3% | -5.8% | 5.7%
O=C(N/N=C/C=C/c1ccccc1)c1n[nH]c2c1CCC2 | 20.6 | 15.4* | -3.8% | -23.1% | 123.5% | 4.8%
c1ccc(CCSc2ncnc3nc[nH]c23)cc1 | 38.9* | 29.2* | -10.5% | -11.7% | 21.2% | -3.5%
COc1cc(Cl)c(C)cc1NC(=O)CCc1nc2cccnc2n1-c1ccccc1 | nt | nt | 6.1% | nt | nt | nt
CC/C(=N\Nc1ccccc1[N+](=O)[O-])c1ccc(O)cc1 | 58.3* | 23.1* | -2.1% | -43.6% | 15.8µM* | -1.5%
Cc1cc(-c2ccc(C(C)C)c(S(=O)(=O)Nc3ccccn3)c2)on1 | 23.7* | 29.2* | 2.9% | -44.8% | 25.2% | 4.8%
CC(C)(C)NC(=O)COC(=O)/C=C/c1ccccc1[N+](=O)[O-] | 38.5* | 23.8* | -5.5% | -7.2% | -3.1% | -3.5%
CCCCS(=O)(=O)Nc1ccc2c(c1)ncn2C1CCCCC1 | -14.5 | 20.2 | 0.6% | -13.5% | 4.0% | 1.8%
O=C(CSc1nc(O)cc(=O)n1-c1ccccc1)Nc1ccccn1 | 10.0 | 4.6 | 0.6% | 11.2µM* | -12.4% | 0.7%
CCc1cccc(NC2c3ccccc3C(=O)N2c2ccc(C)cn2)c1 (centres undefined) | 89.7* | 40.6 | -14.1% | 6.4% | -1.7% | -6.5%
CC(C(=O)Nc1ccc2c(c1)OCO2)N(C)CC(=O)Nc1ccccc1Cl (centres undefined) | nt | nt | nt | -25.7% | 68.5% | -2.4%
SMILES | Shiga inhibitor | CHX counter | AmpC inh detg | AmpC no deterg | AMA1 RON2 block | SARS PLP yeast
C=CCNc1nc(C(=O)OCC(=O)c2ccc(C)c([N+](=O)[O-])c2)cs1 | -2.0 | -1.8 | 1.9% | 20µM* | 32.9% | 16.6%
O=C(Oc1ccc(OC(=O)c2ccco2)c(S(=O)(=O)c2ccc(Br)cc2)c1)c1ccco1 | 13.6 | 7.7 | -15.6% | -18.5% | -1.7% | -9.0%
COc1ccc(C(=O)CC(=O)c2ccc(OC)cc2)cc1 | 33.3 | 25.7* | -11.2% | -35.4% | 102.0% | 0.4%
CN1CCN(c2ccc(-c3ccc4ccccc4n3)cc2)CC1 | -12.6 | 1.4 | -6.8% | -14.7%[2.29 µM] | -7.3% | 0.3%
CC1CN(c2nc3ccccc3nc2C(C#N)C(=O)NC2CCCCC2)CC(C)O1 (centres undefined) | 19.2 | 18.7* | -2.4% | 18.1% | nt | 8.3%
Brc1ccccc1OCCCN1CCOCC1 | 50.3* | 32.2* | -12.8% | -14.6% | -16.9% | 7.7%
Cc1ccc(Cn2cc(C=O)c(-c3ccc(F)cc3)n2)cc1 | 31.4* | 23.2* | 4.1% | -11.0% | 12.4% | -4.1%
CCCCc1cc(=O)oc2cc(C)cc(OCC(=O)N3C[C@H]4C[C@@H](C3)c3cccc(=O)n3C4)c12 | 8.6 | -2.1 | ? | 148.3% | 5.7% | -4.2%
COc1cc(/C=C/C(=O)C2C(=O)C=C(C)OC2=O)cc(OC)c1O (centres undefined) | 12.9 | -3.4 | -9.2% | 24.9% | -6.7%[11.6 µM] | -2.4%
Nc1nc(-c2ccc(Br)cc2)cc(C(F)(F)F)n1 | -4.7 | -0.3 | -14.0% | -18.4% | 6.1% | -1.0%
COc1ccc(C(=O)C(Cc2ccccc2)N(C)C)cc1 (centres undefined) | 42.4* | 30.6* | 4.4% | 2.9% | -7.0% | 1.8%
CCN1CCN(c2ncnc3c2cnn3-c2ccccc2)CC1 | 43.2 | 21.2 | ? | -1.6% | -2.7% | -6.1%
COc1ccc(CNC(=O)CN2CCC(C(=O)c3ccc(OC)cc3)CC2)cc1 | -16.3 | -4.2 | -11.9% | 36.0% | -10.6% | 0.1%
COc1ccc(C(=O)Nc2ccccc2C(=O)N2CCOCC2)cc1OC | 4.2 | -3.9 | -3.5% | -18.6% | 5.5% | -2.7%
O=C(CCc1ccccc1)NCc1ccc2c(c1)OCO2 | 19.4 | 14.0* | 0.3% | -8.8% | -4.9% | -2.9%
S=C1c2ccccc2CN1c1ccccc1 | 74.9* | 59.6* | -11.4% | -17.0% | -0.4%[2.32 µM] | 8.0%
Cc1ccc(N(Cc2ccco2)C(=O)c2ccc(N3CCCCC3)c([N+](=O)[O-])c2)cc1 | 105.6* | 43.7* | 1.3% | -17.2% | ? | -3.7%
C/C(=N/NC(=O)c1ccoc1C)c1cccc(NC(=O)C2CC2)c1 | 73.2* | 63.4* | -8.7% | -28.5% | -4.9% | 3.8%
Cc1ccc(-c2cc(C(=O)N3CCOCC3)no2)cc1 | 29.5 | 12.0 | -6.1% | -13.9% | -6.4% | 0.0%
COC(=O)c1c(NC(=O)/C=C/c2ccc(OC)cc2)sc2c1CCC2 | nt | nt | 10.7% | nt | nt | nt
